Assay outcomes deposited in PubChem by several laboratories.
Cav3 T inh = Cav3.2 calcium influx blockers – cell-based, Fluo-4 calcium fluorescence, FDSS, MLSMR library, primary screen | Voltage-dependent T-type calcium channel subunit alpha-1H (Homo sapiens), O95180 | Cav3.2-expressing cells; active compounds read low | B-score at 10 µM | 100,000 compounds, 4% hits | AID 449739, 2010;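 active means single-dose well whose peak fluorescence ratio is a statistical outlier from its plate by either plate-standardised score or position-corrected B-score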
PTK2B oligo ant = antagonists of Pyk2 self-association, primary screen, Q293 cells, FERM NanoBiT luminescence, HTS | AID 1347419, 2020 | active compounds read low | 99,000 compounds, 0.83% hits | z-score (the deposit names both 25 µM and 10 µM) | Protein-tyrosine kinase 2-beta (Homo sapiens), Q14289;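 active means Z-score of -3 or lower, scaled per plate to the spread of control and sample wells; inactive means z-score above -3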;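 further: negative z-score means lost luminescence so less FERM oligomerization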
CYP2C19 activ = human CYP2C19 activators, primary screen, biochemical, luminescence. 96,000 tested, under 10 active. activation factor at 5 µM. Cytochrome P450 2C19 (Homo sapiens), P33261. recombinant CYP2C19, luciferin-H EGE luminescence; active compounds read high; 0 = fully inhibited enzyme, 1 = untreated enzyme;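 active means activation factor of at least 2 at 5 µM in the primary screen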
CYP2C9 activ = human CYP2C9 activators, primary screen, biochemical, luminescence | Cytochrome P450 2C9 (Homo sapiens), P11712 | recombinant CYP2C9, luciferin-H conversion; active compounds read high; factor 1 = untreated enzyme, 0 = blocked | activation factor at 5 µM | 96,000 compounds, 1.4% hits | AID 1024, 2008;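 active means activation factor of 2 or more for CYP2C9 at a 5 µM dose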
CYP2C9 inh = blockers of cytochrome P450 2C9 activity – biochemical, luminescence, ADME assay, primary screen. 96,000 compounds, 20% hits. inhibition, % at 5 µM. AID 777, 2007. CYP2C9 Supersomes, luciferin-H conversion;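 active means blocking of liver enzyme CYP2C9 beyond about 50% at 5 µM, limit read from the data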
CYP2C19 inhib = blockers of cytochrome P450 2C19 activity – biochemical, luminescence, ADME assay, primary screen; CYP2C19 Supersomes, luciferin-H EGE luminescence, 30 min; inhibition, % at 5 µM; 96,000 compounds, 21% hits; AID 778, 2007;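 active means CYP2C19 inhibition above a set limit at 5 µM in the primary screen, cut at about 50% in these data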
Numbers stand for hits. Rows were chosen to be rich in hits. Some 27% of all compounds tested hit in one or more screens of this group.

Results for Cc1cc(C)n(-c2cc(-c3ccccc3)nc(C)n2)n1 ?
Cav3 T inh: inactive; PTK2B oligo ant: inactive; CYP2C19 activ: inactive; CYP2C9 activ: inactive; CYP2C9 inh: inactive; CYP2C19 inhib: inactive

What do the screens show for `CCn1c(=O)c(C(=O)NCc2cccnc2)c(O)c2ccccc21`?
Cav3 T inh: inactive; PTK2B oligo ant: inactive; CYP2C19 activ: inactive; CYP2C9 activ: inactive; CYP2C9 inh: 72; CYP2C19 inhib: inactive

What do the screens show for `CC1(O)N(Cc2ccccc2)C(=O)OC12CCCCC2` (centres undefined)?
Cav3 T inh: inactive; PTK2B oligo ant: inactive; CYP2C19 activ: inactive; CYP2C9 activ: inactive; CYP2C9 inh: inactive; CYP2C19 inhib: 74

What do the screens show for `Cc1ccc(-c2cc(C(=O)NN=C3CCCC3)c3ccccc3n2)cc1`?
Cav3 T inh: inactive; PTK2B oligo ant: inactive; CYP2C19 activ: inactive; CYP2C9 activ: inactive; CYP2C9 inh: inactive; CYP2C19 inhib: inactive

How did CCC(CC)C(=O)NCCc1cc2ccc(OC)cc2[nH]c1=O do in these assays?
PTK2B oligo ant: inactive; CYP2C19 activ: inactive; CYP2C9 activ: inactive; CYP2C9 inh: inactive; CYP2C19 inhib: inactive

What do the screens show for `COc1ccc(/C=C2/N=C(c3cccs3)OC2=O)cc1OC(C)C`?
Cav3 T inh: inactive; PTK2B oligo ant: inactive; CYP2C19 activ: inactive; CYP2C9 activ: inactive; CYP2C9 inh: 72.2; CYP2C19 inhib: inactive

How did CN(C)S(=O)(=O)c1ccc(N2CCCC2)c(C(=O)NCc2ccc(Cl)cc2)c1 do in these assays?
Cav3 T inh: inactive; PTK2B oligo ant: inactive; CYP2C19 activ: inactive; CYP2C9 activ: inactive; CYP2C9 inh: inactive; CYP2C19 inhib: inactive

How did Cc1cc(C(=O)OCC(=O)N(C)C2CCS(=O)(=O)C2)c(C)n1-c1ccccc1 (centres undefined) do in these assays?
Cav3 T inh: inactive; PTK2B oligo ant: inactive; CYP2C19 activ: inactive; CYP2C9 activ: inactive; CYP2C9 inh: inactive; CYP2C19 inhib: inactive

How did CC(=O)c1ccc(NCC(=O)N2CCN(c3ccccc3)CC2)cc1 do in these assays?
PTK2B oligo ant: inactive; CYP2C19 activ: inactive; CYP2C9 activ: inactive; CYP2C9 inh: inactive; CYP2C19 inhib: 58

Results for CC1CC(C)CN(c2ccc(-n3cnnn3)cc2[N+](=O)[O-])C1 (centres undefined) ?
Cav3 T inh: inactive; PTK2B oligo ant: inactive; CYP2C19 activ: inactive; CYP2C9 activ: inactive; CYP2C9 inh: inactive; CYP2C19 inhib: 64.0

What do the screens show for `CC(C)NC(=O)C1CC(=O)N(C(C)c2ccccc2)C1` (centres undefined)?
Cav3 T inh: inactive; PTK2B oligo ant: inactive; CYP2C19 activ: inactive; CYP2C9 activ: inactive; CYP2C9 inh: inactive; CYP2C19 inhib: inactive

What do the screens show for `Cc1occc1-c1nnc(SCC(=O)c2ccc(F)cc2)n1Cc1ccco1`?
Cav3 T inh: inactive; PTK2B oligo ant: inactive; CYP2C19 activ: inactive; CYP2C9 activ: inactive; CYP2C9 inh: 60; CYP2C19 inhib: inactive

Results for CC(C)(C)Nc1nc(Cl)nc(NC(C)(C)C)n1 ?
PTK2B oligo ant: inactive

What do the screens show for `O=C(NCc1cccs1)C1CCC(CNS(=O)(=O)c2cccs2)CC1` (centres undefined)?
Cav3 T inh: inactive; PTK2B oligo ant: inactive; CYP2C19 activ: inactive; CYP2C9 activ: inactive; CYP2C9 inh: inactive; CYP2C19 inhib: inactive

How did COc1ccc(CCN(Cc2cccs2)S(=O)(=O)c2ccc(-n3cnnn3)c(OC)c2)cc1OC do in these assays?
Cav3 T inh: inactive; PTK2B oligo ant: inactive; CYP2C19 activ: inactive; CYP2C9 activ: inactive; CYP2C9 inh: 55.1; CYP2C19 inhib: 50.1

What do the screens show for `CC(C)c1ccc(NC(=O)COc2nnc(-c3cccs3)c(-c3cccs3)n2)cc1`?
Cav3 T inh: -5.1; PTK2B oligo ant: inactive; CYP2C19 activ: inactive; CYP2C9 activ: inactive; CYP2C9 inh: 86; CYP2C19 inhib: 80

How did CCc1nc(NCCN2CCOCC2)c2oc3ccccc3c2n1 do in these assays?
Cav3 T inh: inactive; PTK2B oligo ant: inactive; CYP2C19 activ: inactive; CYP2C9 activ: inactive; CYP2C9 inh: inactive; CYP2C19 inhib: 56.9

What do the screens show for `COc1cc(C2CC(=O)c3cnc(N4CCN(Cc5ccccc5)CC4)nc3C2)cc(OC)c1OC` (centres undefined)?
Cav3 T inh: inactive; PTK2B oligo ant: inactive; CYP2C19 activ: inactive; CYP2C9 activ: inactive; CYP2C9 inh: 97; CYP2C19 inhib: 84
